PubChem BioAssay AID2315 (National Center for Advancing Translational Sciences (NCATS), 2010)
Among all 290,000 compounds or so, about 27,000 (9.3%) were called active. Cut-off read from the data, not from the text of the source: active = inhibition mostly above about 28% (no sharp cut-off); inactive = mostly below about 43%. The entries come from a sample that favours actives as a whole.

Test: A qHTS for Small Molecule Inhibitors of Shiga Toxin; for inhibition: 0% is about no effect
Settings: Vero cells, Shiga toxin protein synthesis inhibition reporter; at 38.7 µM, active compounds read high

Compound	inhibition
CN1CCN(c2ccc(NC(=O)c3ccccc3)cc2)CC1	47.5% (active)
COc1cccc(CC(=O)Nc2ccc(-c3csc(C)n3)cc2)c1	28.8% (active)
Cc1c(CC(=O)NCCCCCC(=O)O)c(=O)oc2cc3occ(-c4ccccc4)c3cc12	-4.34% (inactive)
CCCC[C@]12Cc3cc(OC)c(OC)cc3C(O1)C1=C(CC3(CCCCC3)OC1=O)O2	inactive
COC(=O)c1ccc(NC(=O)CSc2nnc(CNc3ccc(OC)cc3)n2C)cc1	24.4% (inactive)
O=C(Nc1ccccc1C(=O)NCC1CCCO1)c1ccccc1F (stereo not drawn)	17.2% (inactive)
O=C(N/N=C/c1c[nH]c2ccccc12)c1cc2ccccc2o1	51.6% (active)
CCN1C(=O)c2cccc3c(S(=O)(=O)Nc4ccccc4O)ccc1c23	34.3% (inactive)
CCOc1ccc(N(C(=O)c2snc(C(N)=O)c2N)C(C(=O)NCC2CCCO2)c2c[nH]c3ccccc23)cc1 (stereo not drawn)	-13.1% (inactive)
CC1CCC(NC(=O)C2c3ccccc3C(=O)N2Cc2ccc3c(c2)OCO3)CC1 (stereo not drawn)	15.2% (inactive)
CCn1ccnc1CN(C)C(=O)c1ccc2nc(Cc3ccc(OC)cc3)oc2c1	-2.76% (inactive)
O=C(Cc1nn[nH]n1)NCCC1=CCCCC1	-11.6% (inactive)
CN1CCN(CCNC(=O)Nc2ccccc2[N+](=O)[O-])CC1	24.3% (inactive)
O=c1c(Cl)c(NC2CC2)cnn1-c1ccccc1	107% (inactive)
O=c1c2cc(Br)ccc2nc(-c2cccc(Cl)c2)n1O	0.78% (inactive)
O=C(O)C1CCCN1S(=O)(=O)c1ccc(Br)cc1 (stereo not drawn)	-1.18% (inactive)
O=C(Nc1ccc2c(c1)CCC2)c1cccc(S(=O)(=O)N2CCN(c3ccc(F)cc3)CC2)c1	86.5% (active)
CC(C)C(C)NC(=O)COc1nc2ccccc2nc1N(C)C1CCCCC1 (stereo not drawn)	-16.3% (inactive)
CN(C(=O)c1ccno1)c1nnc(-c2cccnc2)s1	5.36% (inactive)
COc1ccc(-c2cc(=O)c3c(O)cc(O[C@@H]4O[C@H](CO[C@@H]5O[C@@H](C)[C@H](O)[C@@H](O)[C@H]5O)[C@@H](O)[C@H](O)[C@H]4O)cc3o2)cc1O	-12.1% (inactive)
Cc1cccc(NC(=O)c2ccc3ccccc3n2)n1	80.6% (active)
O=C(CCCOc1ccc(Cl)cc1Cl)NNC(=O)C1CCC1	27.9% (inactive)
Cc1cc(NC(=O)c2ccco2)c(=O)n(Cc2c(F)cccc2Cl)c1	1.74% (inactive)
c1ccc(C2=Nc3cccc4cccc(c34)N2)cc1	3.03% (inactive)
COc1cccc(C(=O)NNS(=O)(=O)c2ccc(F)cc2)c1	0.43% (inactive)

Compound	inhibition
COc1cccc2sc(NNC(=O)c3nc4ccccc4s3)nc12	19.2% (inactive)
CCCCc1nc2cc(C(=O)N3CCCCC3CCO)ccc2o1 (stereo not drawn)	105% (active)
Cc1ccc(C(=O)NC(=S)NCc2cccnc2)cc1	56% (active)
COC1=C(N2CCOCC2)C(=O)c2ccccc2C1=O	-6.31% (inactive)
COc1ccc(-c2cc(C(=O)N3CCN(Cc4ccc5c(c4)OCO5)CC3)on2)cc1OC	-5.83% (inactive)
CC(C)c1ccc(-c2noc(C3CCCN(S(C)(=O)=O)C3)n2)cc1 (stereo not drawn)	64.2% (active)
COc1ccccc1NC(=O)CSc1nc2sc3c(c2c(=O)n1-c1ccccc1)CCN(C)C3	35.8% (active)
COc1ccc(N(CC(=O)Nc2cccc3ccccc23)S(C)(=O)=O)c(OC)c1	-3.17% (inactive)
COc1ccc(C(=O)CC(=O)c2ccc(C)cc2)c(O)c1	5.12% (inactive)
CCCc1cc(=O)oc2cc(OCC(=O)Nc3ccc(CN4CCOCC4)cc3)c(Cl)cc12	-1.59% (inactive)
COc1ccc(C2=Nc3cc(C)ccc3OC2)cc1	94% (active)
COCCCNC(=O)[C@H]1N2C(=O)c3ccccc3C2SC1(C)C (stereo partly drawn)	-3.4% (inactive)
CCOC(=O)c1cc2ccccc2n1CC(=O)c1ccccc1	3.23% (inactive)
CC[C@@H](C)[C@H](NC(=O)CCc1c(C)c2cc3c4c(oc3c(C)c2oc1=O)CCCC4)C(=O)O	22.3% (inactive)
COc1ccc(OC)c(-c2csc(NC(=O)C3=NNC(=O)CC3)n2)c1	-5.75% (inactive)
COc1ccc(S(=O)(=O)NC(C)c2ccccc2)cc1C(=O)N1CCCCC1 (stereo not drawn)	-7.47% (inactive)
COc1ccc(CNC(=O)C(C)n2nc(C)c3c(C)n(-c4ccccc4)nc3c2=O)c(OC)c1 (stereo not drawn)	-6.6% (inactive)
O=C(N/N=C/c1ccc(Cl)c(Cl)c1)c1ccc2nc[nH]c2c1	23.8% (inactive)
CC(C)[C@H](NC(=O)N1CC(=O)Nc2ccccc21)C(=O)N[C@@H](Cc1c[nH]c2ccccc12)C(=O)O	-8.09% (inactive)
COc1ccc(C(=O)OCC(=O)Nc2cccc(C(C)=O)c2)cc1OC	8.39% (inactive)
Cc1ccccc1N1CC(C(=O)Nc2nnc(SCCC3OCCO3)s2)CC1=O (stereo not drawn)	-4.6% (inactive)
O=C(CN1C2=NCCN2c2ccccc21)c1cccs1	-3.32% (inactive)
CCOc1c2ccc(C(=O)NCc3ccc4c(c3)OCO4)cc2nn1C	9.39% (inactive)
COc1ccc(SC[C@H](Cc2ccccc2)N2CCN(CCc3ccccc3)CCC2=O)cc1	-7.36% (inactive)
COC(=O)C1=C(C)N(c2ccc(Br)cc2)C(=O)/C1=C\c1ccco1	14.6% (inactive)

Compound	inhibition
COc1ccc(-c2c(NC(=O)c3ccco3)oc3ccc(Cl)cc3c2=O)cc1	-2.04% (inactive)
COc1ccc2nc(Nc3nc4cc5c(cc4s3)OCCO5)sc2c1	46.4% (active)
COC(=O)[C@@H]1CC(O)CN1C(=O)C12CC3CC(CC(C3)C1)C2 (stereo partly drawn)	4.2% (inactive)
CCC(C)N1C(=O)S/C(=C/c2ccc(Sc3nc4ccccc4[nH]3)o2)C1=O (stereo not drawn)	11.8% (inactive)
O=C(NCc1ccccc1Cl)C1CCN(S(=O)(=O)c2cccc3nonc23)CC1	9.83% (inactive)
CCc1ccc(NC(=O)NC(C)c2ccc3c(c2)OCO3)cc1 (stereo not drawn)	-6.59% (inactive)
O=C(Nc1ccc([N+](=O)[O-])cc1)OCCc1ccccn1	44% (inactive)
CCOC(=O)c1c(C)[nH]c(C2=NNC(=NC(C)COC)SC2)c1C (stereo not drawn)	75.1% (active)
O=C(O)c1ccccc1CSc1nc2ccccc2s1	70.7% (active)
O=C(NC1CC1)c1cccc(Br)c1	23.6% (inactive)
COCc1cc(=O)n2[nH]c(C)c(-c3ccccc3)c2n1	8.24% (inactive)
COCCN1C(=O)N(c2ccc(Cl)cc2)C(=O)C1CC(=O)Nc1cc(OC)cc(OC)c1 (stereo not drawn)	0.637% (inactive)
Cc1ccc(CSc2nsc(C)c2C#N)cc1	31.1% (active)
Cc1cc2occ(CC(=O)NNC(=O)c3ccccc3F)c2cc1C	18% (inactive)
CCn1cc(C(=O)NCCC(=O)NCCO)c(=O)c2cc3c(cc21)OCO3	-8.77% (inactive)
O=C(Cc1ccccc1)Nc1cccc(NC(=O)c2ccccc2)c1	-14.6% (inactive)
CC(CC(=O)O)C(=O)c1ccc(Cl)c([N+](=O)[O-])c1 (stereo not drawn)	-9.51% (inactive)
CC(C)(C)n1nc2c(c1NC(=O)c1cc3ccccc3o1)CSC2	-8.8% (inactive)
O=C(CC(=O)N/N=C\c1ccc(F)cc1)NCCc1ccccc1	10.7% (inactive)
COc1ccc(CC(NC(C)=O)C(=O)NC2CCN(C(=O)c3ccc(Cl)cc3)CC2)cc1 (stereo not drawn)	-3.77% (inactive)
CC(C)c1ccc(NC(=O)Cn2ncc3ccccc32)cc1	74.2% (active)
C/C(=N\NC(=O)COc1c(C)cccc1C)c1cccs1	23.6% (inactive)
CC1COc2ccccc2N1C(=O)c1ccc(F)cc1 (stereo not drawn)	-4.1% (inactive)
Cc1occc(=O)c1OCc1c(Cl)cccc1Cl	-6.59% (inactive)
O=C(CCCc1ccccc1)NCc1ccccc1	39.1% (active)

Compound	inhibition
Cn1c(=O)c2c(nc(Br)n2CCSc2nc3ccccc3o2)n(C)c1=O	-12.2% (inactive)
CC(=O)Cn1ncc(N2CCOCC2)c(Br)c1=O	-5.02% (inactive)
Cc1cc(=O)n2nc(N3CCC(C(=O)Nc4c(F)c(F)c(F)c(F)c4F)CC3)sc2n1	-3.72% (inactive)
O=C(Nc1ccc2oc(-c3ccccc3F)nc2c1)c1ccco1	85.3% (active)
Cc1cc(NS(=O)(=O)c2ccc(NC(=O)C(C)Oc3cccc(C)c3C)cc2)nc(C)n1 (stereo not drawn)	1.79% (inactive)
COc1ccc(/C=N/OCC(=O)N(Cc2ccccc2)c2ccccc2C(=O)O)cc1	-13.4% (inactive)
Cc1cccc(C(=O)Nc2ccccc2N2CCN(c3ccc(F)cc3)CC2)c1	-3.83% (inactive)
C/C(=N\Nc1nc(Nc2ccccc2)nc(N2CCOCC2)n1)c1cccs1	-5.79% (inactive)
CCc1nc2ccc(C(=O)N3CCN(c4cccc(Cl)c4)CC3)cc2nc1CC	-14% (inactive)
O=C(CCc1nnc2ccc(NCc3ccccc3Cl)nn12)NCC1CCN(C2CCCC2)C1 (stereo not drawn)	8.94% (inactive)
CO/N=C(\N)c1ccc([N+](=O)[O-])cc1	-2.22% (inactive)
CC(=O)Nc1ccc(S(=O)(=O)NNC(=O)CCc2ccccc2)cc1	-3.14% (inactive)
CCc1nnc(NC(=O)CSCc2cc(=O)n3cc(C)sc3n2)s1	9.5% (inactive)
CCNC(=O)c1cnn(-c2ccccc2)c1-c1ccccc1	-0.867% (inactive)
COc1ccc(C(=S)Nc2ccccc2)cc1	62.5% (active)
CC(C)CC(=O)NC(=S)NCc1ccccc1	-1.98% (inactive)
CC1(C)Cc2c(cnn2-c2cccc(F)c2)C(NC(=O)c2cc[n+]([O-])cc2)C1 (stereo not drawn)	-5.88% (inactive)
COc1cc(OC)c(OC)cc1CN1CCN(C(=O)c2cccc3ccccc23)CC1	-8.18% (inactive)
COc1ccc(-c2nnc(SCc3cccnc3)o2)cc1	48.5% (active)
O=c1nc(N/N=C/c2ccco2)cn[nH]1	84% (active)
NC(=O)c1ccc(Nc2ccc3c(c2)CCC3)c([N+](=O)[O-])c1	9.03% (inactive)
O=C(NC(=S)N1CCCCC1c1cccnc1)c1ccccc1 (stereo not drawn)	3.14% (inactive)
O=C(NCc1ccc2c(c1)OCO2)C(=O)NCC1OCCN1S(=O)(=O)c1ccc(F)cc1 (stereo not drawn)	-4.86% (inactive)
